# RBX1-CUL1 inh = inhibitors of human ROC1-CUL1 ubiquitin ligase activity; P62877+Q13616; in vitro K48 di-Ub FRET, acceptor:donor ratio, 45 min; inhibition, % at 10 µM; 140,000 tested, 0.6% active; in the data active = inhibition above about 25%
# Target sequence (P62877 whole entry, looked up): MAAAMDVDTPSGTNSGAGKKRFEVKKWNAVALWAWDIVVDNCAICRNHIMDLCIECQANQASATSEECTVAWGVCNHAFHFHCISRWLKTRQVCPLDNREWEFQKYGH
# Target sequence (Q13616 whole entry, looked up): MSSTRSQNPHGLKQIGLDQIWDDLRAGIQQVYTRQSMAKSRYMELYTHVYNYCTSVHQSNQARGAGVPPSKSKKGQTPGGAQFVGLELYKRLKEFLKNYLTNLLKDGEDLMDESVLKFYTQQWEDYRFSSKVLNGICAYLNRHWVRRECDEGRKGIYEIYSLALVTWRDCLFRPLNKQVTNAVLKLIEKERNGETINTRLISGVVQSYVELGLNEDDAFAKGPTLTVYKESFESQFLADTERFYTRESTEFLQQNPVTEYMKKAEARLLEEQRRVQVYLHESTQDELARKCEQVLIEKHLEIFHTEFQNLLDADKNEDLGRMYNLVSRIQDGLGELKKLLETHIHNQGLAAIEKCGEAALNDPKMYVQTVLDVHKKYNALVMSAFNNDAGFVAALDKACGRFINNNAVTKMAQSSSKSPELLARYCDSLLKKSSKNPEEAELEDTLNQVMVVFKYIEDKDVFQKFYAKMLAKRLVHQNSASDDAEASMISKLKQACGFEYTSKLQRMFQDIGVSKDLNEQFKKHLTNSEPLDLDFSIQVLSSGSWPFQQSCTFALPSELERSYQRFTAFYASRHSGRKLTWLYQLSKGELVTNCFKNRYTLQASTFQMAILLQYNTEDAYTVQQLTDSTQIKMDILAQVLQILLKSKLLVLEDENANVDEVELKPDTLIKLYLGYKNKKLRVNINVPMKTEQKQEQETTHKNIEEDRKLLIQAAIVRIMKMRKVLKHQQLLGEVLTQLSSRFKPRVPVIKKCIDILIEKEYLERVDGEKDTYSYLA
# Hits are given with their value; n = inactive. This is one part of a sample in which hits are shown more often than they occur.
SMILES,RBX1-CUL1 inh
Cc1ccccc1NS(=O)(=O)Cc1cccc(Cl)c1,n
COc1ccccc1C(=O)Nc1ccccc1C#N,n
CCCOc1ccc(CN2C(=O)NC(=O)/C(=C\c3cc(Br)c(OCC(=O)O)c(OC)c3)C2=O)cc1OC,n
Cc1ccc(N=C2S/C(=C/c3ccccc3OCC(=O)N3CCOCC3)C(=O)N2Cc2ccccc2)cc1,n
Cc1ccc(C)n1-c1ccc(CC(=O)O)cc1,66.9
Cc1[nH][nH]c(=O)c1C(c1c(C)[nH][nH]c1=O)c1cn(C)c2ccccc12,26
Cc1ccc(C(=O)N2CCN(S(=O)(=O)c3cccs3)CC2)s1,n
O=C(NC1(C(Cl)(Cl)Cl)Oc2cc(Cl)c(Cl)cc2O1)Sc1ccccc1,49
COCCN1C(=O)CC(CC(=O)N2CCN(c3nc(C)cnc3C)CC2)(c2ccccc2F)C1=O (stereo unspecified),n
Cc1cc(/C=C2\C(=O)NC(=O)N(c3ccc(Cl)c(Cl)c3)C2=O)c(C)n1-c1cccnc1,40
CCCCCCCCCCCCCCCC[n+]1ccc(/C=C/c2ccc(N(C)C)cc2)cc1,29
Cc1c(C(=O)Nc2ccccc2)nnn1-c1ccccc1,n
O=C(CSc1nnc(Cc2cccs2)n1-c1ccccc1)NCc1cccs1,n
O=C1NN(c2ccccc2)C(=O)/C1=C/c1ccc(OCc2ccc(Cl)c(Cl)c2)cc1,n
COc1ccc(CNC(=O)c2nn3c(C(F)(F)F)cc(-c4ccc(Br)cc4)nc3c2Br)cc1,n
COC(=O)c1nn(-c2ccc(Cl)cc2)cc1C#N,n
COC(=O)CCNC(=O)C1CCC(=O)N(CCc2cccc(F)c2)C1 (stereo unspecified),n
CCOc1c(/C=C2\C(=O)NN(c3ccc(Cl)c(Cl)c3)C2=O)cccc1OC,n
CCOC(=O)C1=C(C)N=c2s/c(=C\c3cc(Br)c(O)c(OC)c3)c(=O)n2C1c1ccc(OC)cc1 (stereo unspecified),53.2
CCOC(=O)c1c(NC(C)=O)sc2c(OCC(O)CN3CCCCC3)c(Br)ccc12 (stereo unspecified),n
O=C(CCCc1ccccc1)N1CCOc2ccc(CN3CCN(c4ccc(F)cc4)CC3)cc2C1,n
O=C(Cc1ccc(Cl)cc1)NN1CCOCC1,n
Cc1ccc(-c2[nH]nc3c2C(c2ccc(Cl)cc2)C(C#N)C(=N)O3)cc1 (stereo unspecified),n
CCOc1ccc(C(CCc2ccccc2)NC(=O)c2ccco2)cc1OCC (stereo unspecified),n
COc1ccc(NC(=O)C2C(C)=Nc3nc(-c4cccs4)nn3C2c2ccccc2OC)cc1 (stereo unspecified),n
SMILES,RBX1-CUL1 inh
COc1cc(/C=C2\C(=O)N(c3ccc(S(N)(=O)=O)cc3)N=C2C)cc(Br)c1OCC(C)C,n
CCOC(=O)C1=C(c2ccccc2)N=c2s/c(=C\c3cc([N+](=O)[O-])ccc3O)c(=O)n2C1c1cccc(OC)c1 (stereo unspecified),59.8
Cc1ccc(-n2nnc(C(=O)N(C)c3ccccc3)c2C)cc1C,n
CC(C)(C)c1ccc(N)c([N+](=O)[O-])c1,n
CCOc1ccccc1/C=C1\SC(=S)N(CC(=O)O)C1=O,n
COc1ccc(-c2ccc(OC)c(OC)c2OC)c(OC)c1OC,n
Cc1cc(/C=C2\C(=O)NC(=S)N(c3cccc(F)c3)C2=O)c(C)n1-c1cccnc1,78
Cc1ccc(NC(=O)c2ccc(Cl)cc2Cl)c(S(=O)(=O)O)c1,96
CC(=O)c1coc2ccc3ccccc3c2c1=O,n
CCOc1cc(/C=C2/SC(=S)N(C(CCC(=O)O)C(=O)O)C2=O)ccc1O (stereo unspecified),n
Brc1nsc(SCSc2nc(Br)ns2)n1,33
COc1cc(CN2CCc3[nH]nc(-c4ccccc4F)c3C2)cc2c1OCO2,n
Cc1ncc2c(c1CNC(=O)CN1CCCC1)CCN(C(=O)CCC(=O)c1ccc(F)cc1)C2,n
CC(=O)Nc1sccc1/C(=N/OC(C)=O)c1ccccc1,n
O=C1NC(=S)NC(=O)C1=Cc1cc2c(cc1Cl)OCO2,n
O=C(Nc1ccc(-c2cccc(F)c2)cc1)C1CCCN(CC2CC2)C1 (stereo unspecified),n
Cc1c(N2C(=O)/C(=C/c3ccc(Cl)cc3Cl)SC2=S)c(=O)n(-c2ccccc2)n1C,n
CC1=NN(c2ccccc2)C(=O)/C1=C(\C)c1ccc(-c2ccccc2)cc1,n
O=C1/C(=C/c2ccc(O)cc2)CS(=O)(=O)c2ccccc21,n
Cc1ccc(OCC(=O)Nc2ccc(O)cc2C)cc1,n
Cc1c(C=C2C(=O)NC(=S)NC2=O)c2ccccc2n1CC(=O)NCc1ccco1,62
Cc1nnc(-c2cccc(NC(=O)C3CCN(C(=O)C4CCC4)CC3)c2)s1,n
O=C(CSCc1ccccc1)Nc1nnc(-c2ccco2)s1,n
Cc1nc2ccccc2n1Cc1ccccc1F,n
Fc1ccc(-c2n[nH]c(=S)n2-c2ccccc2)cc1,36
SMILES,RBX1-CUL1 inh
C#CCOc1ccc(/C=C2/C(=O)N(c3ccc(C)cc3)N=C2C)cc1OCC,n
CCNC(=O)c1cn(CC(C)C)cc(C(=O)NCc2ccccc2C)c1=O,n
OCc1ccc(CN2CCc3[nH]nc(C(c4ccccc4)c4ccccc4)c3C2)o1,n
CC[n+]1c(/C=C/c2ccc3c(c2)c2ccccc2n3C)ccc2ccccc21,69
COC(=O)C(=NC(=O)c1ccccc1)C(C)c1ccc(C)cc1 (stereo unspecified),n
CC1=NC(=S)C(C#N)=C(/C=C\c2ccccc2)C1,n

# Screening data (PubChem)
